Unmarked numbers belong to inactive results. No rule for the calls is given here.
Each compound was assayed against Pantothenate synthetase (Mycobacterium tuberculosis (strain ATCC 25618 / H37Rv)) (UniProt P9WIL5) (assay: Coupled enzyme confirmation of inhibitors against recombinant Mtb PanC (AID 375;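 also: 0% = full reaction with vehicle and 100% = no enzyme background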)). Details: coupled enzyme assay; at 10 µM, active compounds read high.
Sequence of Pantothenate synthetase (Mycobacterium tuberculosis (strain ATCC 25618 / H37Rv)) (P9WIL5 whole entry, looked up): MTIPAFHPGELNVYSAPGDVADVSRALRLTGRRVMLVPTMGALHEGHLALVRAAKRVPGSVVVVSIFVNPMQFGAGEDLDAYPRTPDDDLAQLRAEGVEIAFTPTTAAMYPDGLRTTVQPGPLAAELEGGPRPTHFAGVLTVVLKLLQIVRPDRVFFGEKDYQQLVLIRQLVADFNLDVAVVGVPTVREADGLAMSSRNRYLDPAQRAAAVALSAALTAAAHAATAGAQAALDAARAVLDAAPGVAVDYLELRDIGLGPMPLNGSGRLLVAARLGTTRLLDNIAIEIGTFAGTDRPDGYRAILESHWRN

Row | Compound | inhibition [%]
1 | O=C(c1cnn2c1NC(c1ccco1)CC2C(F)(F)F)N1CCN(c2cccc(Cl)c2)CC1 (stereo not drawn) | 4
2 | CC(C)CCNC(=O)CCNS(=O)(=O)c1ccc(Cl)cc1 | 0
3 | CC1C(=O)C(C)C(c2cccs2)NC1c1cccs1 (stereo not drawn) | 0
4 | Cc1c(NS(=O)(=O)c2ccc3c(c2)c(=O)n(C)c(=O)n3C)c(=O)n(-c2ccccc2)n1C | 14
5 | CCCCOCCCNC(=O)c1ccccc1OCC | 2
6 | COC(=O)c1ccc2c(=O)n(Cc3ccco3)c(SCC(=O)Nc3ccc(C)c(Cl)c3)nc2c1 | 2
7 | CCOC(=O)Cc1nnc(Nc2cccc(O)c2)c2ccccc12 | 9
8 | COc1ccc(C2CC(=O)c3cnc(NC(=O)c4ccccc4OC)nc3C2)c(OC)c1 (stereo not drawn) | 8
9 | COc1ccc(C2=Nn3c(nnc3-c3cccnc3)SC2)cc1 | 0
10 | O=C(O)C1CCCCC1C(=O)Nc1ccccn1 (stereo not drawn) | 0
11 | CCOCCCNC(=O)Cn1cc2c(n1)CCCCC2 | 2
12 | Cc1ccc(Nc2cc(-n3nc(C)cc3C)ncn2)cc1 | 0
13 | COc1ccc(N2CC(C(=O)Nc3ccc(F)cc3F)CC2=O)cc1 (stereo not drawn) | 1
14 | O=C(CN(CC1CCCO1)C(=O)CCC(=O)Nc1ccccn1)NCC1CCCO1 (stereo not drawn) | 8
15 | CCOc1ccccc1C(=O)Nn1c(C2CCC2)nc2ccccc2c1=O | 0
16 | COc1ccc(C)cc1S(=O)(=O)N(C)CC(=O)Nc1ccc2c(c1)OCCO2 | 2
17 | COc1cccc(-n2c(C)nc3c(cnn3-c3ccc(C)cc3)c2=O)c1 | 3
18 | CCCN(CCC)C(=O)CC(c1ccc(F)cc1)c1ccco1 (stereo not drawn) | 1
19 | CS(=O)(=O)N1CCN(c2ccccc2NC(=O)c2ccc(-c3ccc(Cl)cc3Cl)o2)CC1 | 7
20 | O=C(Nc1cccc2ccccc12)N1CCOCC1 | 0
21 | CNC(=O)NCCN1CCCC1=O | 6
22 | COc1ccc(-c2cc(C(=O)Nc3ccc(C)cc3)no2)cc1 | 0
23 | O=C(NCCCN1CCOCC1)c1cc(-c2ccc(O)cc2)on1 | 0
